ELG1 genotox – inducers of genotoxicity in HEK293T ELG1-luciferase cells; HEK293T ELG1-luciferase reporter, luminescence, 16 h; Potency, µM (titrated, usually from 46 µM), for the others: at the top dose activity change, positive = activation, actives largely listed as activators; hit rate 1.3% among 330,000; AID 504466; also: % of control where 0% means no effect; nearly all actives have a fitted effect of over 60% in size
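Screening used a luciferase reporter fused to human ELG1 in HEK293T cells. Luminescence was read on a CCD plate imager after 16 hr exposure and 30 min ONE-Glo incubation.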
NPC1 promoter act – activates the NPC1 promoter. Huh7 NPC1 promoter luciferase reporter, 24 h. Potency, µM (doses to about 9.22 µM), for the others: at the top dose activation, usual class: activators. hit rate 2.4% among 320,000. AID 485313; also: % of control where 0% means no effect; nearly all actives have a fitted effect of over 60% in size
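Cells: Huh7 expressing luciferase under the NPC1 promoter, 1500/well. Seeded 2 h, compound added, incubated 24 h at 37 °C. Luciferase reagent, 10 min ambient, then luminescence.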
SMN2 splice up – enhancers of SMN2 splice variant expression; HEK293 SMN2-luciferase splicing reporter, luminescence, 30-36 h; Potency, µM (highest dose often 46.1 µM), for inactives: at the top dose activity change, positive = activation, actives largely listed as activators; hit rate 2.8% among 210,000; also: % of control where 0% means no effect; nearly all actives have a fitted effect of over 55% in size
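HEK293 cells carry an SMN2 […]–luciferase reporter in which exon 7 inclusion puts luciferase in frame. Cells were plated 10-12 h before compound addition, then incubated 30-36 h at 37C. ONE-Glo luminescence was read; sodium butyrate at 4.5 mM final served as control.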
FLuc counter – inhibits or activates purified firefly luciferase, miR-21 counter-screen; purified FLuc, Km substrates, luminescence inhibition; hit rate 6.9% among 360,000; AID 588342; Potency, µM (titrated, usually from 57.5 µM), inactives show at the top dose activity change, negative = inhibition, usual class: inhibitors; P08659;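 also: plate controls were vehicle for no effect and reference inhibitor for full effect; nearly all actives have a fitted effect of over 55% in size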
Target sequence (P08659 whole entry, looked up): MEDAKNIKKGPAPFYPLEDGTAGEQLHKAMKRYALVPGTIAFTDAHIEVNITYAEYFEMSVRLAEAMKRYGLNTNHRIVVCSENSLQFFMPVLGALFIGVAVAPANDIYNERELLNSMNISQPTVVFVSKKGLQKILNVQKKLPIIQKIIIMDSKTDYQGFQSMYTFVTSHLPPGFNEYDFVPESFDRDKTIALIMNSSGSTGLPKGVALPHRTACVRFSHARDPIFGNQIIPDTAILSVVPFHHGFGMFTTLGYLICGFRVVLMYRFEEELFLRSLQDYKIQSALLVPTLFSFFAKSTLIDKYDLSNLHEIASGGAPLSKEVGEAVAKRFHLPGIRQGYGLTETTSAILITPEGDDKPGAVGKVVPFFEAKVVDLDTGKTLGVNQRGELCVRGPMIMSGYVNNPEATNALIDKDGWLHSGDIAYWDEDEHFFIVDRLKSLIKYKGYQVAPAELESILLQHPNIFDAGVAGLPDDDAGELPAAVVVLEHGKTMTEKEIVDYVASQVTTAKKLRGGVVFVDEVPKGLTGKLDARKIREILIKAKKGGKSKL
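Biochemical qHTS of compounds, final roughly 60 µM downward over six points, against 10 nM purified firefly luciferase using Km concentrations of substrates (10 uM D-luciferin, 10 uM ATP) in Tris acetate pH 7.5 buffer; luminescence output.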
Rab9 promoter act – activators of Rab9 promoter; Huh7 Rab9 promoter-luciferase reporter, luminescence, 24 h; Potency, µM (titrated, usually from 9.22 µM), for inactives: at the highest dose activation, negative = inhibition, hits mostly activators; hit rate 2.8% among 320,000; AID 485297; also: % of control where 0% means no effect; nearly all actives have a fitted effect of over 60% in size
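Measured in stably transfected Huh7 cells bearing a Rab9 promoter–luciferase construct: 24 h compound treatment at 37 °C, followed by luminescence detection.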
Luc counter – Kinase-Glo luciferase inhibition (counter-screen); Potency, µM (series often up to 38.3 µM), for the others: top-dose activity change, negative = inhibition, usual class: inhibitors; AID 1379; hit rate 0.28% among 200,000; Kinase-Glo luciferase, ATP luminescence, 8 min; also: % is scaled to controls: 0 for no effect and ±100 for the full control effect; nearly all actives have a fitted effect of over 60% in size
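Light output from Kinase-Glo luciferase with luciferin and 10 uM ATP in 50 mM imidazole pH 7.2, KCl, MgCl2, Tween 20, BSA; compound pin-delivered, 8-min ambient incubation, then luminescence read.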
Starred values were filed as active, the others as inactive; [ ] = remark or other dose. A selection: hits, their analogues and other compounds. The true share with any hit is near 7.5%. Calls follow the shape of the dose curve; as a rule, active = well fitted curve in the direction sought with a large enough effect; inconclusive = small, poorly fitted or top-dose-only effect, or another doubt; inactive = no such curve, though single readings can be large; an effect the other way counts as inactive or inconclusive. Potency is read from the fitted curve at half-maximal effect.

NC(=O)c1cn(C2OC(CO)C(O)C2O)c2ncnc(N)c12 (stereo not drawn) was read as ELG1 genotox -18.0%, NPC1 promoter act -33.0%, SMN2 splice up -107.6%, FLuc counter 10.6%, Rab9 promoter act -36.9% and Luc counter 2.1%.
`CC[C@H](CO)Nc1nc(NCc2ccccc2)c2ncn(C(C)C)c2n1` gave SMN2 splice up 17.8µM* and Luc counter -2.1%.
For CCc1ccc(N2C(=O)NC(=O)/C(=C\c3cccn3CCOc3ccc(C(C)C)cc3)C2=O)cc1 the results were ELG1 genotox 10.3µM*, NPC1 promoter act -10.9%, SMN2 splice up -65.2%, FLuc counter -0.9%, Rab9 promoter act inconclusive and Luc counter -2.1%.
`C/C(=N\NC(=O)c1ccccc1Cl)c1c(O)n(C2CCCCC2)c(=O)[nH]c1=O` gave ELG1 genotox 0.0%, NPC1 promoter act 1.0%, FLuc counter -2.2% and Rab9 promoter act -0.6%.
Screening C/C(=N\NC(=O)c1ccccc1O)c1c(O)n(Cc2ccccc2)c(=O)[nH]c1=O returned ELG1 genotox 4.3%, NPC1 promoter act -3.1%, FLuc counter 10.7µM* and Rab9 promoter act -2.9%.
For CCN(CCO)c1ccc(N=Cc2c(O)n(C)c(=S)[nH]c2=O)cc1 the results were ELG1 genotox 13.5%, NPC1 promoter act inconclusive, FLuc counter 1.69µM* and Rab9 promoter act inconclusive.
For COc1ccc(CCn2c(O)c(C=NCc3cccnc3)c(=O)[nH]c2=O)cc1OC the results were ELG1 genotox 1.2%, NPC1 promoter act 1.2%, SMN2 splice up -11.2%, FLuc counter 1.9%, Rab9 promoter act 0.2% and Luc counter 1.6%.
CCOC(=O)CSc1ncnc2c1cnn2-c1ccccc1 was read as ELG1 genotox 5.0%, NPC1 promoter act -0.1%, SMN2 splice up inconclusive, FLuc counter 12µM*, Rab9 promoter act -0.5% and Luc counter -8.9%.
For COc1cc(/C=N/NC(=O)CN2CCCCC2)ccc1OCc1ccccc1 the results were ELG1 genotox inconclusive, NPC1 promoter act -2.1%, SMN2 splice up inconclusive, FLuc counter 12µM*, Rab9 promoter act -1.5% and Luc counter -3.9%.
NS(=O)(=O)C[C-]1C=C[CH]([Sb-]([Cl])([Cl])([Cl])([Cl])[Cl])C=C1.c1ccncc1 (stereo not drawn) was read as SMN2 splice up 2.8%[9.22 µM] and Luc counter -3.5%[7.66 µM].
`O=C(N/N=C/c1c(O)n(-c2ccccc2)c(=S)[nH]c1=O)c1ccccc1` gave ELG1 genotox 5.9%, NPC1 promoter act -0.2%, FLuc counter inconclusive and Rab9 promoter act 2.0%.
COc1ccc(C2CC(c3c(O)n(CCc4ccccc4)c(=O)[nH]c3=O)=NN2)cc1OC (stereo not drawn) was read as ELG1 genotox -6.9%, NPC1 promoter act -1.4%, FLuc counter 19µM* and Rab9 promoter act -6.9%.
`NC(=O)c1ncn(C2OC(CO)C(O)C2O)n1` (stereo not drawn) gave SMN2 splice up 15.8µM* and Luc counter -1.7%.
For O=C(CN1CCCC1)Nc1ccc(NC(=O)Nc2ccccc2)cc1 the results were ELG1 genotox 15.6%, NPC1 promoter act inconclusive, FLuc counter 19µM*, Rab9 promoter act inconclusive and Luc counter 1.3%.
`O=C(CSc1nnc(NC(=O)c2ccccc2[N+](=O)[O-])s1)NCc1ccco1` gave ELG1 genotox 13.4%, NPC1 promoter act 1.8%, FLuc counter 13.5µM* and Rab9 promoter act 18.6%.
C/C(=N\NC(=O)c1ccccc1O)c1c(O)n(C2CCCCC2)c(=O)[nH]c1=O was read as ELG1 genotox 4.6%, NPC1 promoter act 1.7%, FLuc counter 26.9µM* and Rab9 promoter act -1.0%.
For Cc1ccccc1-n1c(O)c(/C=N/NC(=O)c2ccccc2O)c(=O)[nH]c1=S the results were ELG1 genotox 17.0%, NPC1 promoter act 17.3%, FLuc counter 10.7µM* and Rab9 promoter act 22.6%.
For CC(C)CN(CC(C)C)c1ccc(C=C2C(=O)NC(=S)NC2=O)cc1[N+](=O)[O-] the results were ELG1 genotox -3.0%, NPC1 promoter act 10.3%, SMN2 splice up -9.5%, FLuc counter -11.5%, Rab9 promoter act 3.8% and Luc counter -4.2%.
For COc1ccc(NC2=NC(C)(C)CS2)cc1 the results were ELG1 genotox inconclusive, NPC1 promoter act inconclusive, SMN2 splice up 11.2µM*, FLuc counter inconclusive, Rab9 promoter act inconclusive and Luc counter 0.2%.
For COc1ccc(/C=C/C(=O)Nc2ccc(C)cc2)cc1 the results were SMN2 splice up inconclusive and FLuc counter 6.75µM*.
COc1ccc(NC2=NCC(C)S2)cc1 (stereo not drawn) was read as ELG1 genotox 5.2%, NPC1 promoter act 2.0%, SMN2 splice up 20.8%, FLuc counter -4.7%, Rab9 promoter act 14.2% and Luc counter -0.6%.
For Clc1nc(Cl)nc(Cl)n1 the results were SMN2 splice up -29.2%.
For COc1ccc2o/c(=N\O)c(C(=O)Nc3ccc(C)cc3)cc2c1 the results were ELG1 genotox inconclusive, NPC1 promoter act -1.4%, FLuc counter inconclusive, Rab9 promoter act 0.0% and Luc counter 0.3%.
`Clc1ccc(C(c2ccc(Cl)cc2)C(Cl)Cl)cc1` gave SMN2 splice up -16.2%.
`O=C(N/N=C/c1c(O)n(C2CC2)c(=S)[nH]c1=O)c1ccccc1O` gave ELG1 genotox 11.0%, NPC1 promoter act inconclusive, SMN2 splice up inconclusive, FLuc counter 15.1µM*, Rab9 promoter act inconclusive and Luc counter -5.1%.
Screening CCN(CC)c1ccc(C=C2C(=O)NC(=S)NC2=O)cc1 returned ELG1 genotox inconclusive, NPC1 promoter act -5.1%, FLuc counter 19µM* and Rab9 promoter act -8.9%.
O=C(CSc1nnc(NC(=O)c2ccccc2F)s1)NCc1ccc(F)cc1 was read as ELG1 genotox inconclusive, NPC1 promoter act inconclusive, FLuc counter 12µM* and Rab9 promoter act inconclusive.
`CCOC(=O)Cn1cc(C(=O)c2ccccc2)c2ccccc21` gave ELG1 genotox -3.1%, NPC1 promoter act -4.3%, FLuc counter -12.6% and Rab9 promoter act 0.3%.
FC(F)(F)c1nc2ccc(SSc3ccc4nc(C(F)(F)F)[nH]c4c3)cc2[nH]1 was read as SMN2 splice up -9.5%[9.22 µM] and Luc counter -2.0%[7.66 µM].
`COC(=O)C(O)(c1ccc(NC(=O)Oc2ccccc2)cc1)C(F)(F)F` (stereo not drawn) gave ELG1 genotox 2.1%, NPC1 promoter act 1.2%, SMN2 splice up 18.4%, FLuc counter 15.1µM*, Rab9 promoter act -0.6% and Luc counter -1.8%.
